Source: PubChem BioAssay
CRFR2-BP antag: antagonists of CRF-BP/CRF-R2 complex, primary screen, cell-based, HEK293, calcium dye fluorescence, uHTS | hit rate 0.59% among 350,000 | CRF-induced calcium fluorescence | AID 588475, 2011 | inhibition, % at 11.8 µM;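 active = inhibition of the ligand-induced calcium signal above about 50% at the single tested concentration, limit read from the data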
MPTP inh: mitochondrial permeability transition pore inhibitors, primary screen, biochemical, isolated mouse mitochondria, absorbance; Ca2+ swelling absorbance, 30 min; inhibition, % at 10 µM; hit rate 1.4% among 360,000; AID 602449, 2012;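 active = inhibition of 50% or more, scaled per plate between neutral and stimulator controls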
TMEM16A inh: TMEM16A chloride channel inhibitors, primary screen, cell-based, HTS; normalized B-score (activity score, 25-100; higher = stronger inhibition) at 10 µM; HEK293 TMEM16A/YFP iodide influx fluorescence, ionomycin; Anoctamin-1 (Mus musculus), Q8BHY3; hit rate 1.2% among 310,000;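 active = ratio plate-corrected score three or more library SD toward inhibition, starting fluorescence score within five deviations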;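 note: score derived from kinetic fluorescence span divided by baseline fluorescence per well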
Target sequence (Q8BHY3 whole entry, looked up): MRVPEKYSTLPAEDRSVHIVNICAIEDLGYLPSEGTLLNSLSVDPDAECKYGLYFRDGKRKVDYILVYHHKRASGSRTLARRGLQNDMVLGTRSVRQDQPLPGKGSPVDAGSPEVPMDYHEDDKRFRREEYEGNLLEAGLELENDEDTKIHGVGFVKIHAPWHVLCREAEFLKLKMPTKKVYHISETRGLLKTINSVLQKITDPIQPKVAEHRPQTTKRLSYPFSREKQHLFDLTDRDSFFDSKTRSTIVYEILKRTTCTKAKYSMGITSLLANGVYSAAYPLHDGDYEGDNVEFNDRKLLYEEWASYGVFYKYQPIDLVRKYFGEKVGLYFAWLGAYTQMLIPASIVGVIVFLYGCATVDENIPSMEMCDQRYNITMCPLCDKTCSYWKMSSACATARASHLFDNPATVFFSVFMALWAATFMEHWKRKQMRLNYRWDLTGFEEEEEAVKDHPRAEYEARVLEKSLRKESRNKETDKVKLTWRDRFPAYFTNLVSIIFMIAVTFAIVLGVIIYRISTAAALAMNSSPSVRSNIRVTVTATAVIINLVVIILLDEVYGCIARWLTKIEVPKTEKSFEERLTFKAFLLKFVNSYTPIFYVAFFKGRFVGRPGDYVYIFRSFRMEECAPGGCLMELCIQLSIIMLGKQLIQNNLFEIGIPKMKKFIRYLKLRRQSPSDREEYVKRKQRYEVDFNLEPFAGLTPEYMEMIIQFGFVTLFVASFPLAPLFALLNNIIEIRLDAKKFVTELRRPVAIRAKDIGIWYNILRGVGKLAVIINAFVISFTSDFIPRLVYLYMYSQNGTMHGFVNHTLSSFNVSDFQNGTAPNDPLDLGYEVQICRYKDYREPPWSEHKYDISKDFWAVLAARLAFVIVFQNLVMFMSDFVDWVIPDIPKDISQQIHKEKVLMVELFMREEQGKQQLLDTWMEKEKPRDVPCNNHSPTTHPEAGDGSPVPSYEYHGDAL
CRFBP-R2 agonist: agonists of CRF-BP/CRF-R2 complex, primary screen, cell-based, HEK293, calcium dye fluorescence, uHTS. CRF-binding protein / CRF receptor 2 complex (human). hit rate 0.46% among 350,000. activation, % at 13.2 µM. calcium dye fluorescence (FLIPR); percent of saturating CRF peptide response;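 active = activation of at least 50%, plus an integration ratio under a set limit after plate pattern correction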
GRIN3A LBD mod: binders of NR3A ligand-binding domain, primary screen, biophysical, differential scanning fluorimetry, uHTS. Tm shift relative to glycine control, % at 25 µM. AID 1259313, 2017. hit rate 2.5% among 340,000. Glutamate receptor ionotropic, NMDA 3A (GRIN3A) ligand-binding domain. NR3A LBD differential scanning fluorimetry, Tm shift; 0% = protein alone, 100% = glycine-bound protein;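 active = melting temperature shift of at least 10% of the positive control shift, at one fixed dose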
ANO1 activ: TMEM16A chloride channel activators or potentiators, primary screen, cell-based, HTS. Anoctamin-1 (Mus musculus), Q8BHY3. HEK293 TMEM16A/YFP-H148Q/I152L, iodide quench fluorescence; hits give low values. B-score at 10 µM. hit rate 0.3% among 340,000. AID 623877, 2012;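 active = fluorescence-ratio B-score plate-corrected deviation score at least 3 library SD below zero, with starting fluorescence score within 5 deviations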;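 note: channel opened by trigger with iodide after compound preincubation; score built on the fluorescence ratio of max minus min over baseline; more negative score means more quench and so TMEM16A activation or potentiation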
Rh123 counter: fluorescence retest of MPTP screen hits in isolated mitochondria, single concentration; shares compounds with MPTP inh; membrane potential, Rhodamine 123 fluorescence; inhibition, % at 10 µM; hit rate 78% among 5,000; AID 624504, 2012; in the data active = inhibition above about 22%
MPTP swell DR: mitochondrial permeability transition pore inhibitors, dose response, biochemical, absorbance, uHTS hits | AID 651561, 2012 | isolated mitochondria swelling | hit rate 58% among 780 | shares compounds with MPTP inh | IC50, µM; in the data active = IC50 below about 20 µM
MPTP cs DR: fluorescent counter-screen in isolated mitochondria, dose response, counter-screen for MPTP inhibitor project, biochemical, fluorescence, uHTS hits | IC50, µM | AID 651564, 2012 | isolated mitochondria counterscreen, fluorescence read-out | shares compounds with MPTP inh | hit rate 49% among 780; in the data active = IC50 below about 80 µM
Hits are given with their value; 0 = inactive; - = not tested or not shown. A selection: hits, their analogues and other compounds. The true share with any hit is near 5.1%.

SMILES	CRFR2-BP antag	MPTP inh	TMEM16A inh	CRFBP-R2 agonist	GRIN3A LBD mod	ANO1 activ	Rh123 counter	others
CCN1C(=O)CSC1=NC1C2CC3CC(C2)CC1C3 (stereo unspecified)	0	77	0	0	0	0	0	MPTP swell DR=8.1;MPTP cs DR=36
COc1ccc(C(=O)Nc2nnc([C@@H]3C[C@H](O)[C@@H](CO)O3)s2)cc1	-	0	-	-	-	-	-
COc1cc(/C=C2\C(=O)N(c3ccccc3)N=C2C)ccc1Oc1ccc([N+](=O)[O-])cc1[N+](=O)[O-]	0	88.4	0	0	0	0	61.4
O=[N+]([O-])c1cc(C(F)(F)F)ccc1NCCNC(=S)Nc1ccc(Cl)cc1	0	94.2	100	0	15.4	0	70.3
Cc1nnc(N2CCC(C(=O)N3CCCCC3)CC2)c2nn(-c3ccc(Cl)cc3)c(C)c12	0	0	0	0	0	0	-
Cc1cc2cc(CN(Cc3ccco3)C(=S)NCC3CCCO3)c(=O)[nH]c2cc1C (stereo unspecified)	0	0	0	0	0	0	-
O=C1c2ccc(Oc3ccc([N+](=O)[O-])cc3)cc2C(=O)N1c1ccncc1	0	87	0	0	0	0	79
N#Cc1cccc(NC(=O)Cn2cnc(S(=O)(=O)N3CCCC3)c2)c1	0	0	0	0	0	0	-
O=[N+]([O-])c1cc(C(F)(F)F)ccc1NCCCCNS(=O)(=O)c1ccc(Cl)cc1	0	86.5	0	0	0	0	90.3
Cc1cc(C)c2sc(N(CCCN(C)C)C(=O)c3ccc(S(=O)(=O)N(C)Cc4ccccc4)cc3)nc2c1	0	82	0	0	0	0	0	MPTP swell DR=8.8;MPTP cs DR=45
CN1C(C(=O)Nc2ccc(OC(F)(F)F)cc2)=CC(c2ccc3c(c2)OCO3)=NS1(=O)=O	0	90	0	0	0	0	78
COc1ccc(NC(=S)Nc2cccc(S(=O)(=O)N3CCCCC3)c2)cc1	0	67.9	0	0	0	0	87.7
CCCc1cc(C(=O)NCc2cccnc2)no1	0	0	0	0	0	0	-
Fc1ccc(CNC(=S)NCc2ccccc2)cc1	0	0	0	0	0	0	-
O=C(NCCNC(=O)c1cc(OCC(F)(F)F)ccc1OCC(F)(F)F)Nc1ccc(Cl)cc1	0	-	0	0	0	-	-
CCOC(=O)c1csc(NC(=O)Nc2cccc(Cl)c2)n1	0	96.6	0	0	0	0	84.2
O=C(Nc1cc(Cl)cc2c1-c1ccc(Cl)cc1C2O)C(Cl)Cl (stereo unspecified)	0	92.9	-	0	0	0	75.7
COc1ccc(CCNC(=O)c2cc(-c3cc(C)cc(C)c3O)n[nH]2)cc1OC	0	0	0	0	0	0	-
CC1(C(=O)NCc2ccc3c(c2)OCO3)CCN1C(=O)CCc1ccc(Cl)cc1Cl (stereo unspecified)	-	0	-	-	-	-	-
CC12CCC(C(=O)Nc3cccc(NC(=O)C45CCC(C)(C(=O)O4)C5(C)C)n3)(OC1=O)C2(C)C	0	0	0	0	0	0	-
CCN1C[C@@H]2[C@@H]3C(=O)N(C)C(=O)[C@@H]3[C@](C)(C1=O)N2C(=O)c1ccc(C)cc1	0	0	-	0	0	0	-
CCOC(=O)c1ccc(S(=O)(=O)N2CCN(S(=O)(=O)CC)CC2)cc1	0	60	0	0	0	0	0	MPTP swell DR=0;MPTP cs DR=0
COc1ccc2sc(N(CCCN(C)C)C(=O)c3ccc(S(=O)(=O)N(C)Cc4ccccc4)cc3)nc2c1	0	78	0	0	0	0	0	MPTP swell DR=8.1
O=C(NCCCN1CCCC1=O)Nc1ccc(F)c(Cl)c1	0	84	0	0	0	0	92
